IL1B secr inh = inflammasome signaling inhibition, IL-1 beta readout; THP-1 LPS/ATP IL-1B secretion, AlphaLISA, 16 h; stronger effect = lower value; activity change, % at 57.5 µM; actives 4.7% (n = 360,000); in the data active = activity change below about -50%; inconclusive = mostly about -30% to -49%
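THP-1 cells pretreated 1 hr with compounds (up to 57.5 uM final), then stimulated with LPS (250 ng/mL final) plus ATP (1.25 mM final); secreted IL-1B measured by AlphaLISA after 16 hr, decreased signal indicating inhibition.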
TDP1 cell CPT = DT40-hTDP1 cell growth loss with CPT; actives 12% (n = 420,000); AID 686979; Potency, µM (highest dose often 46.2 µM), without a hit: at the highest dose activity change, negative = growth inhibition, most hits filed as inhibitors; chicken DT40 Tdp1-/-;hTDP1 cells + 20 nM CPT, ATP luminescence, 48 h; also: potency is read from the fitted curve at half-maximal effect; nearly all actives have a fitted effect of over 55% in size
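Chicken DT40 Tdp1-/- cells complemented with human TDP1, 400 cells/well, exposed to compounds plus 20 nM camptothecin for at least 48 h at 37 C; viability read as ATP content by CellTiter-Glo luminescence.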
DT40 TDP1 no CPT = qHTS for Inhibitors of human tyrosyl-DNA phosphodiesterase 1 (TDP1): qHTS in cells in absence of CPT; AID 686978, 2013; DT40 Tdp1-/- hTDP1 cells, no CPT, ATP luminescence, 48 h; actives 15% (n = 420,000); Potency, µM (doses to about 46.2 µM), inactives show at the top dose activity change, negative = growth inhibition, actives largely listed as inhibitors; also: potency is read from the fitted curve at half-maximal effect; nearly all actives have a fitted effect of over 55% in size
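Chicken DT40 Tdp1-/- cells complemented with human TDP1, screened without camptothecin (DMSO vehicle only), 400 cells/well. Compounds pin-transferred, cells incubated at 37 °C for at least 48 hr. Growth read as ATP-dependent luminescence (CellTiter-Glo, 30 min at RT).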
HT1080-NT tox = kills 2HG-producing HT-1080-NT fibrosarcoma cells; HT-1080-NT fibrosarcoma viability, CellTiter-Glo ATP luminescence, 48 h; Potency, µM (highest dose often 46.1 µM), without a hit: top-dose activity, negative = less viability, most hits filed as cytotoxic; actives 1.6% (n = 360,000);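 also: NT is the 2HG producing partner of a matched IDH1 knockdown line; potency is read from the fitted curve at half-maximal effect; 0% = DMSO-treated cells and -100% = media-only wells without cells; nearly all actives have a fitted effect of over 55% in size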
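HT-1080-NT fibrosarcoma cells (2HG-overproducing), 750 cells/well in RPMI with 5% FBS, dosed after 2 h and incubated 48 h at 37C. CellTiter-Glo luminescence normalized to DMSO and no-cell wells; concentration-response curves fitted and classed.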
HT1080 IDH1KD tx = toxicity to HT-1080 IDH1 knockdown cells (counter line); Potency, µM (top dose mostly 46.1 µM), without a hit: at the highest dose activity, negative = toxicity, most hits filed as cytotoxic; AID 686971; actives 2% (n = 360,000); HT-1080 IDH1 knockdown viability, ATP luminescence, 48 h;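 also: potency is read from the fitted curve at half-maximal effect; 0% = DMSO wells and -100% = cell-free medium wells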
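IDH1KD HT-1080 cells, 750/well, RPMI + 5% FBS; compound pinned after 2 h settling; 48 h, 37 °C; CellTiter-Glo luminescence; % activity normalised to DMSO and no-cell wells; curves fitted, classed by r2 and efficacy.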
* hit, by the source's call. In the library only some 19% were active in any assay of this set; here they are far more common. Unless noted, calls follow the shape of the dose curve; as a rule, active = well fitted curve in the direction sought with a large enough effect; inconclusive = small, poorly fitted or top-dose-only effect, or another doubt; inactive = no such curve, though single readings can be large; an effect the other way counts as inactive or inconclusive. Unless noted, % is scaled to controls: 0 for no effect and ±100 for the full control effect.

For Cn1c(=O)c2[nH]c(CCCCCCCc3nc4ccccc4[nH]3)nc2n(C)c1=O the results were IL1B secr inh -18.5, TDP1 cell CPT 23.1µM*, DT40 TDP1 no CPT 13µM*, HT1080-NT tox -23.5% and HT1080 IDH1KD tx -5.6%.
COc1ccc(CN/C(C)=C(/C#N)C(N)=O)cc1OC was read as IL1B secr inh 0.0, TDP1 cell CPT -12.4%, DT40 TDP1 no CPT -22.1%, HT1080-NT tox 17.4% and HT1080 IDH1KD tx 7.6%.
COc1ccccc1NC(=O)CSc1ncc(CO)n1Cc1ccc(F)cc1 was read as IL1B secr inh -7.8, TDP1 cell CPT inconclusive, DT40 TDP1 no CPT inconclusive, HT1080-NT tox -2.7% and HT1080 IDH1KD tx -9.4%.
CCc1noc(C)c1C(=O)N(CC)c1nc2c(C)cccc2s1 was read as IL1B secr inh 3.2, TDP1 cell CPT inconclusive, DT40 TDP1 no CPT 18.4µM*, HT1080-NT tox 0.1% and HT1080 IDH1KD tx -5.2%.
`Cc1ccc(S(=O)(=O)NC(=O)c2ccc(Br)o2)cc1` gave IL1B secr inh 24.8, TDP1 cell CPT -24.1%, DT40 TDP1 no CPT -19.6%, HT1080-NT tox 2.7% and HT1080 IDH1KD tx 19.0%.
For O=C(NNC(=S)NC(=O)c1ccccc1)c1cccc([N+](=O)[O-])c1 the results were IL1B secr inh 36.4, TDP1 cell CPT inconclusive, DT40 TDP1 no CPT inconclusive, HT1080-NT tox -28.7% and HT1080 IDH1KD tx inconclusive.
CCOC(=O)CSc1nnc(NC(=O)CCc2ccccc2)s1 was read as IL1B secr inh 9.9, TDP1 cell CPT -3.8%, DT40 TDP1 no CPT 0.5%, HT1080-NT tox 0.2% and HT1080 IDH1KD tx -0.6%.
For CCN1CCN(c2c(Cl)cccc2NC(=O)c2ccco2)CC1 the results were IL1B secr inh -68.1*, TDP1 cell CPT -20.7%, DT40 TDP1 no CPT inconclusive, HT1080-NT tox -3.9% and HT1080 IDH1KD tx -11.2%.
O=C(N/N=C/c1ccccc1[N+](=O)[O-])c1ccc2c(c1)OCCO2 was read as IL1B secr inh -18.3, TDP1 cell CPT -23.1%, DT40 TDP1 no CPT -17.6%, HT1080-NT tox -3.8% and HT1080 IDH1KD tx -20.7%.
For CCOC(=O)c1ccc(NC(=O)C(=O)NCc2ccco2)cc1 the results were IL1B secr inh 7.6, TDP1 cell CPT -16.5%, DT40 TDP1 no CPT -16.6%, HT1080-NT tox -2.1% and HT1080 IDH1KD tx -1.1%.
`CC(=O)Nc1sc(N/N=C/c2ccccc2)nc1-c1ccc(C)cc1` gave IL1B secr inh -90.2*, TDP1 cell CPT inconclusive, DT40 TDP1 no CPT inconclusive, HT1080-NT tox 8.5% and HT1080 IDH1KD tx -0.2%.
`O=C(Nc1nnc(-c2cccs2)o1)c1cccc(C(F)(F)F)c1` gave IL1B secr inh 72.7, TDP1 cell CPT 5.17µM*, DT40 TDP1 no CPT 5.17µM*, HT1080-NT tox inconclusive and HT1080 IDH1KD tx inconclusive.
For Cc1ccc(Cc2c(C)nc3nc(SCC(=O)NCCCN4CCCCC4)nn3c2C)cc1 the results were IL1B secr inh -61.7*, TDP1 cell CPT 2.7%, DT40 TDP1 no CPT -15.2%, HT1080-NT tox -0.7% and HT1080 IDH1KD tx -9.6%.
`CCCS(=O)(=O)N1CCCC(C(=O)N2CCN(C(=O)OCC)CC2)C1` (stereo not drawn) gave IL1B secr inh 0.9, TDP1 cell CPT 1.7%, DT40 TDP1 no CPT -8.1%, HT1080-NT tox 13.8% and HT1080 IDH1KD tx 8.2%.
`CCOC(=O)N1CCN(Cc2nc3cc(NC(=O)c4ccccc4Cl)ccc3n2C(C)C)CC1` gave TDP1 cell CPT 1.46µM* and DT40 TDP1 no CPT 1.46µM*.
CC1CN(C(=O)Nc2ccccc2)c2ccccc2-[n+]2ccsc21 (stereo not drawn) was read as IL1B secr inh -18.2, TDP1 cell CPT 3.66µM*, DT40 TDP1 no CPT 11.6µM*, HT1080-NT tox 2.3% and HT1080 IDH1KD tx -1.1%.
For CC1=C(C(=O)Nc2cccc(C(=O)NC3CCCC(C)C3C)c2)SCCO1 (stereo not drawn) the results were IL1B secr inh -20.2, TDP1 cell CPT inconclusive, DT40 TDP1 no CPT inconclusive, HT1080-NT tox 0.6% and HT1080 IDH1KD tx -17.3%.
Screening Cn1c(=O)c2c(nc(NCc3ccco3)n2Cc2ccc(Cl)cc2Cl)n(C)c1=O returned IL1B secr inh 33.9, TDP1 cell CPT 11.6µM*, DT40 TDP1 no CPT 10.3µM*, HT1080-NT tox 8.9% and HT1080 IDH1KD tx 3.6%.
COc1ccccc1CNc1nc(Nc2cccc(-c3cnco3)c2)c2sccc2n1 was read as TDP1 cell CPT 18.4µM* and DT40 TDP1 no CPT 20.6µM*.
For Cn1cccc1C(=O)N1CCC[C@@]2(CCN(c3ccccc3)C2)C1 the results were TDP1 cell CPT inconclusive and DT40 TDP1 no CPT 25.9µM*.
Screening COc1ccc2oc(C(=O)OCC(=O)/C(C#N)=C(\C)N)c(C)c2c1 returned IL1B secr inh -12.0, TDP1 cell CPT -4.7%, DT40 TDP1 no CPT -7.8%, HT1080-NT tox 1.6% and HT1080 IDH1KD tx -2.1%.
Cc1c(OCC(=O)NCc2ccccn2)ccc2c(-c3ccccc3)cc(=O)oc12 was read as IL1B secr inh 6.2, TDP1 cell CPT -4.0%, DT40 TDP1 no CPT inconclusive, HT1080-NT tox 2.3% and HT1080 IDH1KD tx 8.1%.
Screening COc1cc(-c2noc(-c3cc(C)[nH]n3)n2)cc(OC)c1OC returned TDP1 cell CPT -20.4% and DT40 TDP1 no CPT inconclusive.
Screening Cc1cc(C)cc(Nc2ccc([N+](=O)[O-])nc2[N+](=O)[O-])c1 returned IL1B secr inh 18.3, TDP1 cell CPT -1.7%, DT40 TDP1 no CPT -9.1%, HT1080-NT tox 2.2% and HT1080 IDH1KD tx 13.6%.
Screening Cc1c(C(=O)c2ccc(N(C)C)cc2)c2ccccn2c1CCC#N returned IL1B secr inh -73.3*, TDP1 cell CPT -27.9%, DT40 TDP1 no CPT inconclusive, HT1080-NT tox -3.7% and HT1080 IDH1KD tx -18.9%.
`Cc1cnc(-n2ncc(C(=O)NCC(C)(C)N3CCOCC3)c2C(C)C)nc1-c1ccc(F)cc1` gave TDP1 cell CPT 5.2% and DT40 TDP1 no CPT -5.0%.
For Cc1ccc2cc(CN(CC3CCCO3)S(=O)(=O)c3cccc4nsnc34)c(=O)[nH]c2c1 (stereo not drawn) the results were IL1B secr inh 2.4, TDP1 cell CPT inconclusive, DT40 TDP1 no CPT 18.4µM*, HT1080-NT tox -1.0% and HT1080 IDH1KD tx 11.7%.
`Oc1cccc(NC(=S)N=Nc2c(O)[nH]c3ccc(Br)cc23)c1` gave IL1B secr inh -5.5, TDP1 cell CPT inconclusive, DT40 TDP1 no CPT inconclusive, HT1080-NT tox inconclusive and HT1080 IDH1KD tx 20.6µM*.
For Cc1ccc(S(=O)(=O)NCC(c2ccco2)N2CCc3ccccc32)cc1 (stereo not drawn) the results were IL1B secr inh inconclusive, TDP1 cell CPT inconclusive, DT40 TDP1 no CPT inconclusive, HT1080-NT tox -9.7% and HT1080 IDH1KD tx -4.2%.
